Experiment [1] in a line: ATG_CRE_CIS: Attagene CIS-FACTORIAL HepG2 Assay for human cAMP Responsive Element (CRE) binding protein 3 (AID 2282926). The following applies: HepG2 CRE cis-reporter, Attagene multiplexed mRNA; actives raise or lower the signal. The procedure, abridged:
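Capillary electrophoresis of 6-FAM-labelled, HpaI-digested PCR products quantified reporter transcripts. These came from HepG2 transiently transfected with cis-element reporters and exposed to test chemicals for 24 hours, with DMSO defining baseline activity.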

Experiment [2] concerns the target CCAAT/enhancer-binding protein beta (Homo sapiens) (UniProt P17676). As to the kind of experiment: ATG_C_EBP_CIS: Attagene CIS-FACTORIAL HepG2 Assay for human CCAAT/Enhancer Binding Protein (C/EBP) beta (AID 2282927). To be noted: HepG2 Attagene cis-factorial transcription factor reporter; actives raise or lower the signal. In short, it runs like this:
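Endogenous transcription factor activity in human liver HepG2 cells is inferred from induction of a CEBPB-linked reporter mRNA. Exposure lasts 24 h; activity is fitted in both directions relative to DMSO.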

A short description of experiment [3]: ATG_CMV_CIS: Attagene CIS-FACTORIAL HepG2 Assay for human CMV (Internal Marker) (AID 2282928).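 Note: endpoint acts as a background internal control marker rather than a target.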 To be noted: HepG2 CMV promoter reporter, transcription factor profiling; actives raise or lower the signal. In short, it runs like this: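 24 h chemical treatment, HepG2 with transient multi-reporter transfection; RNA → oligo(dT) RT → PCR → 6-FAM extension → HpaI digest → CE fluorescence. Bidirectional fit, DMSO negative control.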

The nature of experiment [4]: ATG_DR4_LXR_CIS: Attagene CIS-FACTORIAL HepG2 Assay for human Liver X Receptor (LXR), DR4 submotif (AID 2282929). The following applies: HepG2 Attagene DR4 cis-reporter, mRNA transcription; actives raise or lower the signal. In short, it runs like this: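 Cells were transfected with multiple reporter transcription units, exposed to chemicals for 24 hours, then lysed for RNA. Reporter mRNA induction was measured by RT-PCR with capillary electrophoresis detection and fitted in both directions relative to DMSO.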

In experiment [5] the target is Aryl hydrocarbon receptor (Homo sapiens) (UniProt P35869). Put plainly: ATG_Ahr_CIS: Attagene CIS-FACTORIAL HepG2 Assay for human Aryl Hydrocarbon Receptor (Ahr) (AID 2282930). The following applies: HepG2 AhR cis-factorial reporter transcription; actives raise or lower the signal. The procedure, abridged:
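Transient MRTU transfection of HepG2 → 24 h compound exposure → total RNA, oligo(dT) RT → PCR, 6-FAM extension, HpaI cut → CE fluorescence. DMSO = baseline; bidirectional curve fit.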

The nature of experiment [6]: ATG_AP_1_CIS: Attagene CIS-FACTORIAL HepG2 Assay for human Activator Protein 1 (AP-1) (AID 2282931). To be noted: HepG2 Attagene cis-factorial AP-1 reporter mRNA; actives raise or lower the signal. The procedure, abridged:
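Endogenous transcription-factor activity in human HepG2 liver cells is read through a cis-promoter reporter transcript, sampled 24 h after dosing. Detection uses RT-PCR with capillary electrophoresis; values come from bidirectional fitting relative to DMSO.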

The nature of experiment [7]: ATG_AP_2_CIS: Attagene CIS-FACTORIAL HepG2 Assay for human Activator Protein 2 (AP-2) (AID 2282932). To be noted: HepG2 AP-2 cis-reporter, Attagene transcription factor profiling; actives raise or lower the signal. The procedure, abridged:
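Transiently transfected HepG2 cells are exposed to chemical for 24 h. Reporter transcripts are then measured as fluorescence following RT-PCR and capillary separation, and gain- or loss-of-signal is fitted relative to DMSO.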

Experiment [8] in a line: ATG_BRE_CIS: Attagene CIS-FACTORIAL HepG2 Assay for human Bone Morphogenetic Protein (BMP) Response Element (BRE) (AID 2282933). To be noted: HepG2 BMP response element reporter, Attagene transcription factor profiling; actives raise or lower the signal. In short, it runs like this: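 Fluorescence-labelled reporter cDNA fragments, separated by capillary electrophoresis, gave the signal for this component of a 52-readout multiplex. HepG2 cells were transfected, exposed to chemicals for 24 h, and compared with DMSO using bidirectional fitting.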

In experiment [9] the target is Transcription factor E2F1 (Homo sapiens) (UniProt Q01094). As to the kind of experiment: ATG_E2F_CIS: Attagene CIS-FACTORIAL HepG2 Assay for human E2F Transcription Factor 1 (AID 2282935). The following applies: HepG2 Attagene cis-reporter, E2F reporter RNA transcripts; actives raise or lower the signal. The procedure, abridged:
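Fluorescent RT-PCR products, digested with HpaI for 2 h at 37 C, are separated by capillary electrophoresis. Source RNA comes from transfected HepG2 cultures treated for 24 h.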

Experiment [10] in a line: ATG_E_Box_CIS: Attagene CIS-FACTORIAL HepG2 Assay for human Enhancer Box (E-box) (AID 2282936). To be noted: HepG2 E-box cis-reporter transcription, actives raise or lower the signal. In short, it runs like this:
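Fluorescent reporter fragments separated by capillary electrophoresis gave the signal; mRNA came from HepG2 cells transfected with cis-element reporters and treated 24 h. Curves fitted bidirectionally relative to DMSO controls.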

A short description of experiment [11]: ATG_M_61_CIS: Attagene CIS-FACTORIAL HepG2 Assay for M61 Transcription Factor (Internal Marker) (AID 2282937). To be noted: HepG2 Attagene CIS-FACTORIAL M61 internal marker reporter; actives raise or lower the signal. The procedure, abridged:
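Cells were transfected with reporter units under cis-regulatory promoters, treated with chemicals for 24 h, then lysed for RNA. Reporter transcripts were quantified by RT-PCR and capillary electrophoresis, and activity was fitted bidirectionally against DMSO.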

Experiment [12] can be described thus: ATG_EGR_CIS: Attagene CIS-FACTORIAL HepG2 Assay for human Early Growth Response 1 (EGR1) (AID 2282938). To be noted: HepG2 Attagene CIS-FACTORIAL EGR reporter mRNA; actives raise or lower the signal. In short, it runs like this:
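Endogenous TF activity in HepG2 liver cells was gauged through cis-promoter reporter constructs transiently transfected. After 24 h dosing, reporter mRNA was quantified by RT-PCR and capillary electrophoresis, and curves fitted in both directions versus DMSO.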

Experiment [13] is described as follows: ATG_M_19_CIS: Attagene CIS-FACTORIAL HepG2 Assay for M19 Transcription Factor (Internal Marker) (AID 2282939). The following applies: HepG2 Attagene CIS-FACTORIAL M19 internal marker reporter; actives raise or lower the signal. In short, it runs like this: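 HepG2, MRTU transient transfection, 24 h dosing. Total RNA → RT-PCR → 6-FAM primer extension → HpaI digest → CE fluorescence. Bidirectional curve fit, DMSO negative control.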

Experiment [14] can be described thus: ATG_Ets_CIS: Attagene CIS-FACTORIAL HepG2 Assay for human Erythroblast Transformation Specific (ETS) (AID 2282941). To be noted: HepG2 ETS cis-reporter transcription, actives raise or lower the signal. The procedure, abridged:
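Cis-regulated reporter mRNA induction in HepG2 (transient transfection), 24 h exposure, RT-PCR plus capillary electrophoresis detection; DMSO serves as negative control and baseline.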

Experiment [15] has as its target Hepatocyte nuclear factor 3-beta (Homo sapiens) (UniProt Q9Y261). As to the kind of experiment: ATG_FoxA2_CIS: Attagene CIS-FACTORIAL HepG2 Assay for human Forkhead box A2 (FOXA2) (AID 2282942). The following applies: HepG2 cis-reporter transcription factor activity, 24 h; actives raise or lower the signal. The procedure, abridged:
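Endogenous transcription factor activity was read in HepG2 cells carrying transiently transfected cis-promoter reporter units. After 24 h dosing, reporter mRNA was quantified by RT-PCR and capillary electrophoresis, and values fitted bidirectionally versus DMSO.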

Experiment [16] is described as follows: ATG_FoxO_CIS: Attagene CIS-FACTORIAL HepG2 Assay for human Forkhead box O (FoxO) (AID 2282943). To be noted: HepG2 Attagene cis-reporter, FoxO element, mRNA; actives raise or lower the signal. In short, it runs like this:
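HepG2, transient MRTU transfection (cis element, endogenous TFs). Dose 24 h. TriZol RNA → oligo(dT) RT → PCR → 6-FAM primer extension → HpaI cut → CE. Gain/loss vs DMSO.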

Experiment [17] is described as follows: ATG_GATA_CIS: Attagene CIS-FACTORIAL HepG2 Assay for human GATA Binding Protein (AID 2282944). To be noted: HepG2 GATA cis-element reporter, Attagene multiplex mRNA; actives raise or lower the signal. The procedure, abridged: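 Cells: HepG2, transiently transfected with cis-regulated reporter transcription units. Exposure: 24 h. Detection: RT-PCR plus capillary electrophoresis of FAM-labeled fragments. Analysis: bidirectional, DMSO as baseline.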

A short description of experiment [18]: ATG_GLI_CIS: Attagene CIS-FACTORIAL HepG2 Assay for human Zinc Finger Protein GLI1 (AID 2282945). The following applies: HepG2, Attagene cis-factorial reporter mRNA, GLI element; actives raise or lower the signal. The procedure, abridged:
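Bidirectional curve fits relative to DMSO, using reporter mRNA levels from RT-PCR plus capillary electrophoresis. Cells were HepG2 transiently carrying cis-regulated reporter constructs, harvested 24 h after dosing.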

Experiment [19] is described as follows: ATG_ERE_CIS: Attagene CIS-FACTORIAL HepG2 Assay for Estrogen Response Element (ERE) (AID 2282940). The following applies: HepG2 ERE cis-reporter, Attagene RNA transcript; actives raise or lower the signal. In short, it runs like this:
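After a 24 h chemical treatment, RNA from reporter-transfected HepG2 cells is reverse-transcribed, PCR-amplified and fluorescently labelled. Fragments separated by capillary electrophoresis give reporter signal; DMSO serves as negative control.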

The target in experiment [20] is Bile acid receptor (Homo sapiens) (UniProt Q96RI1). As to the kind of experiment: ATG_IR1_CIS: Attagene CIS-FACTORIAL HepG2 Assay for human Nuclear Receptor Subfamily 1 Group H Member 4 (NR1H4), IR1 submotif (AID 2282946). The following applies: IR1 reporter transcription, actives raise or lower the signal. In short, it runs like this:
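HepG2 cells transiently transfected with multiplexed cis-element reporter units read endogenous transcription factor activity. After 24 h compound exposure, reporter mRNA was quantified by RT-PCR, fluorescent labelling, HpaI digestion and capillary electrophoresis; bidirectional fitting versus DMSO baseline.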

Calls of active or inactive are those of the source. Rule for the calls: active = hit-call score of the fitted dose curve at least 0.9, where 1 is the maximum; inactive = score below 0.9.

Chain of Aryl hydrocarbon receptor (Homo sapiens) (P35869 whole entry, looked up): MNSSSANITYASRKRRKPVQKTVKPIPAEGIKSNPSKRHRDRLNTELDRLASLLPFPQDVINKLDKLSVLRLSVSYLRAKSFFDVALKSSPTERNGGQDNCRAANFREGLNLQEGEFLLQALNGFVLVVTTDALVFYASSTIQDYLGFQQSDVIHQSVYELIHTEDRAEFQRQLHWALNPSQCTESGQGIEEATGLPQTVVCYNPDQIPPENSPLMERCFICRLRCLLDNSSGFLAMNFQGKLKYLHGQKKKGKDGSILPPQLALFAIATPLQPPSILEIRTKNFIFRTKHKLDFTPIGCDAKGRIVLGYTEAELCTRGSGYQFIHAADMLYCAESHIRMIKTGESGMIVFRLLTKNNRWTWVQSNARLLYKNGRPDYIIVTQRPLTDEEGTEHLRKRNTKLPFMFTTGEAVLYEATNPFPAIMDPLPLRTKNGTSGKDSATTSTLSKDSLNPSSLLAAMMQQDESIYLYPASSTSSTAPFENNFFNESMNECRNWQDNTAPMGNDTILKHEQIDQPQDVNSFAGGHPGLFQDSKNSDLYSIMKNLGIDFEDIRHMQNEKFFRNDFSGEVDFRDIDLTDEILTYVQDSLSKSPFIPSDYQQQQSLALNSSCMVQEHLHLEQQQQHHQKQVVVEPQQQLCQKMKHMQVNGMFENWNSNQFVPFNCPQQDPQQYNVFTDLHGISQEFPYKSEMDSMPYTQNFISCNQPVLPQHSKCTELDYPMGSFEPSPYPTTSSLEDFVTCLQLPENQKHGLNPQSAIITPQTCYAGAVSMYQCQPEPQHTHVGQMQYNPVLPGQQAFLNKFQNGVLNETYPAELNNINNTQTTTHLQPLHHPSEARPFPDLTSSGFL
Chain of Transcription factor E2F1 (Homo sapiens) (Q01094 whole entry, looked up): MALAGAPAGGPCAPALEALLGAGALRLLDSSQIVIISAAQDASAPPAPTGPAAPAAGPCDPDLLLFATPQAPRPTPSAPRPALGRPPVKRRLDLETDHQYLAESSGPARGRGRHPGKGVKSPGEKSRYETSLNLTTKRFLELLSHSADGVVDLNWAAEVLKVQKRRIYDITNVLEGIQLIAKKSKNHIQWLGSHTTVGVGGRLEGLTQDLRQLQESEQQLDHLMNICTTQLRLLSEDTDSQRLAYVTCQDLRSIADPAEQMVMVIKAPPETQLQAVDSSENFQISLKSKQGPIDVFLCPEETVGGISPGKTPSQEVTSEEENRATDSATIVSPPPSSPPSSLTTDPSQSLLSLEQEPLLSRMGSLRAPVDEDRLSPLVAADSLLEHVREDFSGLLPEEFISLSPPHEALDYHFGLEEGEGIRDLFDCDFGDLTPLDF
Chain of CCAAT/enhancer-binding protein beta (Homo sapiens) (P17676 whole entry, looked up): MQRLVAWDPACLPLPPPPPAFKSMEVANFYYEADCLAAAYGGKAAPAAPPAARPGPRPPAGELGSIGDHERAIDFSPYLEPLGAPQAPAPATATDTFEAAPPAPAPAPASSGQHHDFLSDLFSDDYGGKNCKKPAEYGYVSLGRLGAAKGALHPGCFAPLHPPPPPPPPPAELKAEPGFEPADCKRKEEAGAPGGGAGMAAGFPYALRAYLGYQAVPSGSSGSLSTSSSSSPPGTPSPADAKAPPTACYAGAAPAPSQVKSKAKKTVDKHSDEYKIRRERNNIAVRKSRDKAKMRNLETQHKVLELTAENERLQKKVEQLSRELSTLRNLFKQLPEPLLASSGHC
Chain of Hepatocyte nuclear factor 3-beta (Homo sapiens) (Q9Y261 whole entry, looked up): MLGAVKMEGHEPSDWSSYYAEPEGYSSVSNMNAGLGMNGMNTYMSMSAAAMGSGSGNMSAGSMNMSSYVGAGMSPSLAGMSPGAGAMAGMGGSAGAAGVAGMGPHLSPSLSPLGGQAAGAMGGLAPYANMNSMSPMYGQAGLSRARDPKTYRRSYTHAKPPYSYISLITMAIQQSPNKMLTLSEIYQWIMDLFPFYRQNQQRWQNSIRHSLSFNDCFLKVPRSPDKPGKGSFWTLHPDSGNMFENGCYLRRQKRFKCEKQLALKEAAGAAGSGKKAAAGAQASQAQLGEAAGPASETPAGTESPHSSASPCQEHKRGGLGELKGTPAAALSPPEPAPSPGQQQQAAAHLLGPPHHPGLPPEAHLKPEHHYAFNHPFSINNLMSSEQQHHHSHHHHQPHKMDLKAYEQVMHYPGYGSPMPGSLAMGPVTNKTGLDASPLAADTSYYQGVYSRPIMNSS
Chain of Bile acid receptor (Homo sapiens) (Q96RI1 whole entry, looked up): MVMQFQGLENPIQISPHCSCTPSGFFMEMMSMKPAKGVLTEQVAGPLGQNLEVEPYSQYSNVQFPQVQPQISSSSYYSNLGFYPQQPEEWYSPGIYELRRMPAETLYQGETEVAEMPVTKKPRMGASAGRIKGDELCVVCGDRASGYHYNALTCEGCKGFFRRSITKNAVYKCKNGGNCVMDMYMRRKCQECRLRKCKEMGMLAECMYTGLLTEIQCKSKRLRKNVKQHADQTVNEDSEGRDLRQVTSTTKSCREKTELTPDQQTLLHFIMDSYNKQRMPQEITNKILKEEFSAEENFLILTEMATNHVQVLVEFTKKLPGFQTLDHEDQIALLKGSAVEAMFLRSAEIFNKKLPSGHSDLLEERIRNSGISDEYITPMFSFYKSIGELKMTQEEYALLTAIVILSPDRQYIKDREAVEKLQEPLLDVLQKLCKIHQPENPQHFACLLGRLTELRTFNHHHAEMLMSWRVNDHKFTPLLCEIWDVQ

Turning to `COC(=O)[C@H]1[C@H]2C[C@@H]3c4[nH]c5cc(OC)ccc5c4CCN3C[C@H]2C[C@@H](OC(=O)c2cc(OC)c(OC)c(OC)c2)[C@@H]1OC`, the concentration at half-maximal activity (AC50) (as a rule, the concentration giving half of the maximal activity seen) in experiment [1] is 21.9 µM (active); in [4], 22.8 µM (active); in experiment [5] it was 12.5 µM (active); in experiment [6], 25.5 µM (active); in experiment [10], 51.6 µM (active); in [12], 8.83 µM (active). In addition, the result in experiment [2], in [3], in [7], in [8], in experiment [9] and in experiment [11] was inactive. The molecule was classed as inactive in experiment [13], in [14], in experiment [15], in [16], in experiment [17] and in [18].

Consider `CCCC[C@H]1CN(CC2CCOCC2)C(=O)OC12CCN(C1(C)CCN(C(=O)c3c(C)ncnc3C)CC1)CC2`, for which the molecule was classed as inactive in experiment [1], in [2], in experiment [3], in experiment [4], in [5] and in [6]. The molecule was called inactive in [7], in experiment [8], in experiment [9], in experiment [10], in experiment [11] and in [12]. Further, the outcome in experiment [13], in experiment [14], in experiment [15], in experiment [16], in experiment [17] and in experiment [18] was inactive.

For the molecule `CCc1nc(N)nc(N)c1-c1ccc(Cl)cc1`, the AC50 in [1] was 100 µM (active); in [2], 15 µM (active); in [3], 2.18 µM (active); in experiment [6], 2.53 µM (active); in [12], 32.8 µM (active). In addition, the molecule was classed as inactive in [4], in experiment [5], in experiment [7], in [8], in [9] and in experiment [10]. Moreover, the outcome in experiment [11], in experiment [13], in [19], in experiment [14], in experiment [15] and in [16] was inactive. The call in [17], in experiment [18] and in [20] was inactive.

Take `C/C=C/C=C/C(=O)O`: the outcome in experiment [1], in [2], in [3], in experiment [4], in experiment [5] and in [6] was inactive. Moreover, the outcome in experiment [7], in experiment [8], in [9], in experiment [10], in experiment [11] and in experiment [12] was inactive. Also, the call in [13], in [14], in experiment [15], in [16], in [17] and in experiment [18] was inactive.

(Values after PubChem BioAssay (EPA / NIEHS).)
